Experimental data as given in PubChem BioAssay AID1903 (Southern Research Specialized Biocontainment Screening …, 2009).
In all, about 310,000 compounds went through this assay and about 1,200 (0.39%) were called active. No rule for the calls is given here. The list is a sample of the results. Measured potencies and affinities stand elsewhere.

Each compound was assayed against Large T antigen (Simian virus 40) (UniProt P03070) (assay: TAg ATPase/helicase activity blockers – biochemical (AID 1903)). Details: SV40 large T antigen ATPase/helicase inhibition assay; at 20 µM; stronger effect = higher value.
Large T antigen (Simian virus 40), sequence (P03070 whole entry, looked up): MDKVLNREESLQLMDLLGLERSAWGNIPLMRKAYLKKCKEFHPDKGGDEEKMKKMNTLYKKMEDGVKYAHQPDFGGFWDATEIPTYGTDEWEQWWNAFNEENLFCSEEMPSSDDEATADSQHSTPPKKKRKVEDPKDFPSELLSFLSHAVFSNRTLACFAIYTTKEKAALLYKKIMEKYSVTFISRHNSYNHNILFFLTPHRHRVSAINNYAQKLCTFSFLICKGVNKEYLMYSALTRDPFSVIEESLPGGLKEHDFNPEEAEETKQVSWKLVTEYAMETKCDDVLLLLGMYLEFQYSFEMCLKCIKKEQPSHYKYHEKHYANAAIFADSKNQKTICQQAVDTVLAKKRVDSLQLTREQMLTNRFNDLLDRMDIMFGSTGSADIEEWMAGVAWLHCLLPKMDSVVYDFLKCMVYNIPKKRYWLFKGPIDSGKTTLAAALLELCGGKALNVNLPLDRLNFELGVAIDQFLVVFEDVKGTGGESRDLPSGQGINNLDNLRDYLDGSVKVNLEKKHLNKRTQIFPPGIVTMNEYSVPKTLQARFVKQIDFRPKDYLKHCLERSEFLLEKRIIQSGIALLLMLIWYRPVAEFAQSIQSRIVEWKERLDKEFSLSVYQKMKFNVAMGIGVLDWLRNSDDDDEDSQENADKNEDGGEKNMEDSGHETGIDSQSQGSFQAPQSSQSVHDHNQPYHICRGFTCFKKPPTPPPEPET
In the case of CC(C)CSc1nc2ccccc2[nH]1, the inhibition was 4.9% (inactive). With CC(NC(=O)c1cccnc1)C(=O)N1CCCCC1 (stereo unspecified) the inhibition was 11.9% (inactive). CC1CC1c1ccc(/C=C(\C#N)C(=O)Nc2ccccc2Cl)o1 (stereo unspecified) was tested, and the inhibition was 19.3% (inactive). In the case of O=C(Cn1c(O)c(/C=C2\C=Nc3ccc(Br)cc32)sc1=O)N1CCCC1, the inhibition was 2.37% (inactive). O=C(Nc1ccccc1F)c1ccc(CN2CCc3ccccc3C2)cc1 was tested, and the inhibition was -1.04% (inactive). With CC(C)c1cccc(C(C)C)c1NC(=O)CN1C(=O)NC2(CCCC2)C1=O the inhibition was 1.52% (inactive). In the case of CCC(C)(C)n1nnnc1C(c1ccc2ncccc2c1)N1CCCCCC1 (stereo unspecified), the inhibition was 3.78% (inactive). CC(C)(C)n1nnnc1C(c1cccnc1)N1CCN(c2ccccc2)CC1 (stereo unspecified) was tested, and the inhibition was 3.3% (inactive). With c1ccc(C(c2nnnn2C2CCCC2)N2CCN(c3ccccc3)CC2)cc1 (stereo unspecified) the inhibition was 11.2% (inactive). In the case of c1cc(C(c2nnnn2C2CCCC2)N2CCOCC2)ccn1 (stereo unspecified), the inhibition was 4.22% (inactive). CC(C)(C)n1nnnc1C(c1ccncc1)N1CCCCCC1 (stereo unspecified) was tested, and the inhibition was 17.8% (inactive). For c1ccc(C(c2ccccc2)N2CCN(C(c3ccccn3)c3nnnn3C3CCCC3)CC2)cc1 (stereo unspecified), the inhibition was -0.29% (inactive). c1ccc(C(c2nnnn2C2CCCC2)N2CCCCCC2)nc1 (stereo unspecified) was tested, and the inhibition was 4.88% (inactive). For CCC(C)(C)n1nnnc1C(c1ccc2ncccc2c1)N1CCN(c2nc3ccccc3s2)CC1 (stereo unspecified), the inhibition was 9.88% (inactive). Cc1nn(CC(=O)N/N=C/c2cccs2)c(C)c1[N+](=O)[O-] was tested, and the inhibition was 11.7% (inactive). With O=C(Nc1ccc(N2CCN(C(=O)c3ccccc3F)CC2)cc1)c1ncn[nH]1 the inhibition was 8.25% (inactive). With Cc1ccc2nc(Cl)c(/C=N/NC(=O)CN3CCOCC3)cc2c1 the inhibition was 11.5% (inactive). For COc1ccc(C(Nc2ccccn2)c2c(NC(=O)c3ccco3)sc(C)c2C)cc1 (stereo unspecified), the inhibition was 14.4% (inactive). For Cc1cc(C)n(CC(=O)NC2CCCc3c2cnn3-c2ccc(C)c(C)c2)n1 (stereo unspecified), the inhibition was 2.04% (inactive). With CC(C)C(CCN1C(=O)c2ccccc2C1=O)c1ccco1 (stereo unspecified) the inhibition was 16.2% (inactive). For CCCN(C(=O)CCSc1ccc(F)cc1)c1c(N)n(Cc2ccccc2)c(=O)[nH]c1=O, the inhibition was 5.85% (inactive). CCCCCCC(=O)Nc1nnc(CC)s1 was tested, and the inhibition was 4.74% (inactive). In the case of COc1ccc(CC(=O)N/N=C/c2sccc2C)cc1, the inhibition was 4.71% (inactive). O=C(Nc1cccc2ccccc12)N1CC=CCC1 was tested, and the inhibition was 5.64% (inactive). In the case of CCOc1ccc(C(=O)NC(=S)Nc2ncccc2C)cc1[N+](=O)[O-], the inhibition was 5.78% (inactive). COc1ccc(-c2noc(N3CCCC(C(=O)Nc4ccc(F)cc4F)C3)n2)cc1 (stereo unspecified) was tested, and the inhibition was 5.72% (inactive). For O=C1N/C(=C/c2ccc(Br)s2)C(=O)N1c1ccccc1, the inhibition was 8.81% (inactive). In the case of CC1=NN(c2ccc(C)cc2)C(=O)/C1=C\c1ccc(Br)s1, the inhibition was -1.11% (inactive). With Cc1ccc(S(=O)(=O)N2CCCCC2)cc1C(=O)NC1CC(C)(C)NC(C)(C)C1 the inhibition was 13.5% (inactive). For CCOC(=O)C1=C(O)/C(=C\c2ccc(OC)c(OC)c2)N=C1C, the inhibition was 4.98% (inactive). With COC(=O)C1=C(O)/C(=C\c2ccc(OCC(=O)Nc3ccccc3)cc2)N=C1C the inhibition was 4.47% (inactive). COC(=O)C1=C(O)/C(=C\c2ccc(OCC(=O)Nc3ccccc3OC)cc2)N=C1C was tested, and the inhibition was -3.54% (inactive). CCOC(=O)C1=C(O)/C(=C/c2cc(OC)c(OC)c(OC)c2)N=C1C was tested, and the inhibition was 3.44% (inactive). With COC(=O)C1=C(O)/C(=C\c2sccc2C)N=C1C the inhibition was 10.2% (inactive). For COC(=O)C1=C(O)/C(=C\c2ccc(OCC(=O)Nc3ccc(OC)cc3)cc2)N=C1C, the inhibition was 7.17% (inactive). For C=CCc1cccc(CNc2nc3ccccc3n2CCN2CCOCC2)c1O, the inhibition was -5.32% (inactive). In the case of O=C(/C=C/c1cccc(Br)c1)NC1CCN(Cc2ccccc2)CC1, the inhibition was 7.35% (inactive). For Oc1ccccc1N=Cc1sc2ccccc2c1Cl, the inhibition was 19.7% (inactive). CSc1ccccc1NC(=O)CSc1nncs1 was tested, and the inhibition was 14.5% (inactive). For CN(C(=O)C1CCCO1)c1nnc(-c2ccccn2)s1 (stereo unspecified), the inhibition was 8.98% (inactive). For CCc1ccc(NC(=O)CC2NCCNC2=O)cc1 (stereo unspecified), the inhibition was 8.15% (inactive). With O=C(CN1CCCC1)Nc1ccc(F)cc1 the inhibition was -4.88% (inactive). CCN(CC)c1ccc(NC(=O)CN2CCN(CC(=O)Nc3ccc(F)cc3)CC2)cc1 was tested, and the inhibition was 26.9% (inactive). For Cc1ccc(NC(=O)CC2NCCNC2=O)cc1 (stereo unspecified), the inhibition was 5.94% (inactive). In the case of CC(=O)c1ccc(NC(=O)Cn2nc(C)c([N+](=O)[O-])c2C)cc1, the inhibition was 4.55% (inactive). CN1CC(=O)N(CC(=O)Nc2ccc(N(C)C)cc2)c2ccccc2C1=O was tested, and the inhibition was 37.1% (inactive). CN(C)c1ccc(NC(=O)CN2C(=O)CC(c3ccccc3)=Nc3ccccc32)cc1 was tested, and the inhibition was 47% (inactive). In the case of Cc1nn(CC(=O)Nc2ccc(S(=O)(=O)N(C)C)cc2)c(C)c1[N+](=O)[O-], the inhibition was 10.9% (inactive). With CC12CCC(c3n[nH]c(=S)nc31)C2(C)C (stereo unspecified) the inhibition was 24.4% (inactive). Cc1ccc(SCC(=O)OCC(=O)NC2CCCCCC2)cc1 was tested, and the inhibition was 12.4% (inactive). In the case of O=C(CNC(=O)C12CC3CC(CC(C3)C1)C2)NC1=NCCS1, the inhibition was 14.4% (inactive). In the case of Cn1ccc(C(=O)Oc2ccc(C(=O)Nc3ccc(F)cc3F)cc2)n1, the inhibition was 1.18% (inactive). In the case of O=C(COC(=O)c1ccc(Cl)nc1)NCCNC(=O)COC(=O)c1ccc(Cl)nc1, the inhibition was 14.5% (inactive). For CC(=O)C1=C(O)C(=O)N(c2ccc(O)cc2)C1c1ccc(C)cc1 (stereo unspecified), the inhibition was 23.3% (inactive). In the case of Cn1cc(C(=O)Nc2ccc(F)c(Cl)c2)cn1, the inhibition was 8.31% (inactive). For COc1cccc(S(=O)(=O)Nc2ccc(C(=O)N3CCCCCC3)cc2)c1, the inhibition was -1.76% (inactive). For COc1ccc(CN2CCN(C(=O)CC(C)C)CC2)c2ccccc12, the inhibition was 0.53% (inactive). In the case of C/C(=C\C(=O)c1ncc(C(F)(F)F)cc1Cl)N(C)C, the inhibition was 9.23% (inactive). Cn1cc(CN2CCC(n3nccc3NC(=O)Cc3ccccc3)CC2)cn1 was tested, and the inhibition was 2.67% (inactive). In the case of O=C(NC(NCC1CCCO1)C(Cl)(Cl)Cl)c1cccc2ccccc12 (stereo unspecified), the inhibition was 2.66% (inactive). In the case of NC(=O)c1cc(-c2ccccc2)sc1NC(=O)CN1CCCCC1, the inhibition was 25.6% (inactive). In the case of CCc1cccc(N(C(=O)c2csnn2)C(C(=O)NC(C)(C)C)c2ccncc2)c1 (stereo unspecified), the inhibition was 14.2% (inactive). With Cc1ccc(SCC(=O)Nc2ccc3c(c2)C(=O)N(C)C3=O)cc1 the inhibition was 3.52% (inactive). With CCN1CCN(CC(=O)Nc2ccc(N(C)C)cc2)CC1 the inhibition was 15.6% (inactive). CC(C)c1ccc(NC(=O)Cn2ncn3c(cc4ccccc43)c2=O)cc1 was tested, and the inhibition was 5.59% (inactive). For CCc1ccc(NC(=O)Cn2ncn3c(cc4ccccc43)c2=O)cc1, the inhibition was 8.68% (inactive). In the case of CCN(CC)c1ccc(NC(=O)COC(=O)CCC(=O)c2ccc(F)cc2)cc1, the inhibition was 26.6% (inactive). For CC(C)(C)NC(=O)CN1CCC(O)(c2ccccc2)CC1, the inhibition was -0.59% (inactive). In the case of O=C(CN1CCN(c2ccc(Cl)cc2)CC1)Nc1ccc(F)cc1, the inhibition was 5.08% (inactive). CCN(CC)c1ccc(NC(=O)CN2CCN(c3ccc(F)cc3)CC2)cc1 was tested, and the inhibition was 22.8% (inactive). For CCN(c1ccc(NC(=O)COC(=O)CCC(=O)c2ccc(F)cc2)cc1)C(C)C, the inhibition was 23.7% (inactive). For O=C(NCCCN1CCOCC1)c1cccc(NC(=O)c2ccccc2)c1, the inhibition was 8.5% (inactive). Cc1cc(C)n(Cc2ccc(NC(=O)c3c([N+](=O)[O-])c(C)nn3C)cc2)n1 was tested, and the inhibition was 21.7% (inactive). Cn1ccnc1/C(=N\NC(=O)c1ccccc1)c1cccc([N+](=O)[O-])c1 was tested, and the inhibition was 17.9% (inactive). In the case of Cc1nc2nc(C)c(CCC(=O)O)c(C)n2n1, the inhibition was 8.37% (inactive). For CCCCC(CC)C(=O)Nc1ccc(C)c(O)c1 (stereo unspecified), the inhibition was 1.23% (inactive). For CCOc1ccc(S(=O)(=O)n2cnc3ccccc32)cc1, the inhibition was 12.2% (inactive). For CCCc1cc2c(=O)n(NC(=O)c3nn(C)cc3[N+](=O)[O-])c(C)nc2s1, the inhibition was 15.2% (inactive). For CCCCOP(=O)(c1ccc(N(C)C)cc1)C(O)c1cccnc1 (stereo unspecified), the inhibition was 7.96% (inactive). With Cc1ccc(C(=O)NCc2ccncc2)cc1S(=O)(=O)Nc1cccc(C)c1C the inhibition was 2.57% (inactive). In the case of COc1ccc(NC(=O)COC(=O)Cn2nnc3ccccc32)cc1, the inhibition was 12.6% (inactive). In the case of O=C(COC(=O)Cn1nnc2ccccc21)Nc1ccccc1Br, the inhibition was 7.03% (inactive). For O=C(NC1CCCC1)C1CCCN(S(=O)(=O)c2cnc[nH]2)C1 (stereo unspecified), the inhibition was 5.21% (inactive). For CCOC(=O)c1ccc(NC2c3ccccc3C(=O)N2c2ccccn2)cc1 (stereo unspecified), the inhibition was 0.465% (inactive). For Cc1ccccc1NC(=O)CC1SC(=O)N(c2ccccc2)C1=O (stereo unspecified), the inhibition was 14% (inactive). In the case of O=C(CC1SC(=O)N(c2ccccc2)C1=O)Nc1ccccc1 (stereo unspecified), the inhibition was 38.4% (inactive). With CO/N=C/C(=N\Nc1cc(OC)cc(OC)c1)C(=O)c1ccccc1 the inhibition was 9.31% (inactive). For CCn1cnc2cc(NCc3ccc(C)cc3)ccc21, the inhibition was 35.2% (inactive). For CCc1ccc(CNc2ccc3c(c2)ncn3CC)cc1, the inhibition was 24.4% (inactive). With Cc1ccc(CNc2ccc3c(c2)ncn3C(C)(C)C)cc1 the inhibition was 21.9% (inactive). For CCc1ccc(CNc2ccc3c(c2)ncn3C)cc1, the inhibition was 22.1% (inactive). With CN(C)c1ccc(CNc2ccc3c(c2)ncn3C(C)(C)C)cc1 the inhibition was 37.9% (inactive). With CCN(CC)c1ccc(CNc2ccc3c(c2)ncn3CC)cc1 the inhibition was 32.3% (inactive). Cc1nc2cc(-c3sccc3-n3cccc3)nn2c(C)c1C was tested, and the inhibition was 5.6% (inactive). For Cc1ccc(NS(=O)(=O)c2ccc(CCC(=O)NCc3cccnc3)cc2)cc1, the inhibition was 7.61% (inactive). With COC(=O)c1ccc(COc2cccc3c2CCN(Cc2ccccc2)C3=O)o1 the inhibition was 4.93% (inactive).
